Screening results (PubChem)
aSyn 5UTR act = Activators via SNCA 5'UTR binding, MLPCN. alpha-synuclein 5'UTR reporter, activators screen. activity score, % (tested at 7.5 µM), hits read low. actives 7.1% (n = 300,000). AID 1814, 2009; in the data active means activity score below about -60%
An asterisk follows results filed as active. The list is a sample of the results.

`Cc1ccc(NC(=O)Nc2ccc3c(c2)CCC3)cc1` gave aSyn 5UTR act -124*.
Screening Cn1c(CCNC(=O)c2ccccc2)nc2cc(NC(=O)c3ccco3)ccc21 returned aSyn 5UTR act -81*.
`O=C(Nc1ccc2c(c1)nc1n2CCOC1)c1ccccc1` gave aSyn 5UTR act -80*.
`CCS(=O)(=O)Nc1cc(-c2nc3cccnc3s2)ccc1C` gave aSyn 5UTR act -123*.
For Clc1ccc(-n2nnc(-c3nccs3)n2)cc1Cl the results were aSyn 5UTR act -92*.
`COc1ccc2cc(-c3nc4ccccc4n3C)c(=O)oc2c1` gave aSyn 5UTR act -209*.
Cc1cc(N2CCN(c3nc(-c4ccc([N+](=O)[O-])cc4)cs3)CC2)c2ccccc2n1 was read as aSyn 5UTR act 66.
For CCOc1cc(/C=N\Nc2nc(Nc3ccccc3)nc(N3CCOCC3)n2)ccc1OC(=O)c1ccco1 the results were aSyn 5UTR act -91*.
`FC(F)(F)c1ccc(Nc2nnnc3ccccc23)cc1` gave aSyn 5UTR act -140*.
O=C1N=C(N2CCOCC2)SC1=C1CCCCC1 was read as aSyn 5UTR act -85*.
Screening CCN(CC)C(=O)c1ccc(-c2cccs2)s1 returned aSyn 5UTR act -73*.
Screening COc1ccc(NC(=O)c2cccn(CC=C(C)C)c2=O)cc1 returned aSyn 5UTR act -79*.
For CN(C)S(=O)(=O)c1ccc(NC(=O)c2ccccn2)cc1 the results were aSyn 5UTR act -79*.
`O=C(/C=C/c1ccco1)Nc1cccnc1Cl` gave aSyn 5UTR act -130*.
For O=C(CC(=O)Nc1ccccc1)Nc1ccccc1 the results were aSyn 5UTR act -69*.
For CCOc1ccc2nc(S(N)(=O)=O)sc2c1 the results were aSyn 5UTR act -176*.
Screening CC(C)(C)C(=O)O/N=C(\N)c1ccc(-c2csnn2)cc1 returned aSyn 5UTR act -131*.
`Cn1c(/C(C#N)=C(\O)c2ccc(Cl)s2)nc2ccccc21` gave aSyn 5UTR act -80*.
For Nc1nnnn1/N=C/C=C/c1ccccc1 the results were aSyn 5UTR act -115*.
For Cc1ccnc(NC(=S)NC(=O)/C=C/c2ccco2)c1 the results were aSyn 5UTR act -334*.
Screening CC(=O)c1sc(NC(=O)c2ccccc2)nc1-c1ccccc1 returned aSyn 5UTR act -139*.
`O=C(c1ccccc1)N1CCSc2sccc2C1=O` gave aSyn 5UTR act 97.
For Cc1cc2[nH]c3c(c[n+](C)c4ccccc34)c2cc1C the results were aSyn 5UTR act 101.
For Cc1ccsc1/C=N\NC(=O)c1cc(C(C)(C)C)[nH]n1 the results were aSyn 5UTR act -138*.
`Cc1cnc(NC(=O)c2cc3c(C)nn(-c4ccccc4)c3s2)s1` gave aSyn 5UTR act -66*.
`COc1cccc(-c2ccc3c(N)c(C(=O)NC4CC4)sc3n2)c1` gave aSyn 5UTR act -76*.
Cn1cccc1-c1nc2ccc(NC(=O)c3ccco3)cc2[nH]1 was read as aSyn 5UTR act -132*.
Oc1ccc(-c2csc(NCc3ccco3)n2)cc1 was read as aSyn 5UTR act -177*.
Screening CCOC(=O)c1c(C)[nH]c(C(=O)Nc2ccc(NC(C)=O)cc2)c1C returned aSyn 5UTR act 89.
`CCC1=C/C(=C/N(C)c2ccccc2)C(=O)S1` gave aSyn 5UTR act -62*.
For CN(C)c1ccc(C(=O)c2ccc(N(C)C)c3ccccc23)cc1 the results were aSyn 5UTR act 89.
`N#CCOc1ccccc1/C=C/c1nc2ccccc2c(=O)[nH]1` gave aSyn 5UTR act -115*.
Screening COc1cc(C(=O)N2CCN(c3cccc(C)c3C)CC2)cc(OC)c1OC returned aSyn 5UTR act 58.
Screening Cc1oc(-c2ccc(Cl)cc2)cc1C(=O)O returned aSyn 5UTR act -83*.
Screening CCOc1ccc(NC(=O)NCc2cccn2C)cc1 returned aSyn 5UTR act -87*.
For CCSc1nnc(-c2ccc(Cl)cc2Cl)o1 the results were aSyn 5UTR act -260*.
`Cc1cc2nc(/C(C#N)=C/c3ccncc3)[nH]c2cc1C` gave aSyn 5UTR act -62*.
COc1ccc(NC(=O)c2cnn(-c3ccccc3)c2C)cc1 was read as aSyn 5UTR act -62*.
For CC(=O)N(C)c1ccc(NC(=O)Nc2ccc(Cl)cc2)cc1 the results were aSyn 5UTR act -135*.
Cn1c(=O)c(C(=O)NC2CCCCCC2)c(O)c2ccccc21 was read as aSyn 5UTR act -72*.
For COCCN1CN=C(Nc2nc3ccccc3o2)NC1 the results were aSyn 5UTR act -83*.
Cc1cccc(N(C)S(=O)(=O)c2ccc(-c3cnc(C4CC4)o3)cc2)c1 was read as aSyn 5UTR act 97.
For Fc1cccc(F)c1/C=N/Nc1ccccn1 the results were aSyn 5UTR act -230*.
Cc1ccc(Cn2ccc(C3CC3)n2)cc1 was read as aSyn 5UTR act -101*.
O=C(NCCc1cccs1)c1ccc(Cl)c(Cl)c1 was read as aSyn 5UTR act -209*.
Screening COc1ccc(CNc2nc3ccccc3n2C)c(OC)c1 returned aSyn 5UTR act -88*.
`O=C(COc1ccc2c(c1)CCC2)N1CCc2ccccc21` gave aSyn 5UTR act -123*.
For CN1CCN(c2nc(-c3ccc(Br)cc3)nnc2-c2ccccc2)CC1 the results were aSyn 5UTR act -123*.
For Cc1ccc(NC(=O)Nc2cccc(F)c2)nc1 the results were aSyn 5UTR act -176*.
`Cc1ccc(OCc2cc(C(=O)N3CCCC3)no2)cn1` gave aSyn 5UTR act -70*.
For COc1ccc(Cn2c(SCc3cc(C)ccc3C)nc3cc(OC)c(OC)cc3c2=N)cc1 the results were aSyn 5UTR act 55.
`Cc1ccc(/C=N/NC(=O)c2cc(-c3cccnc3)nc3ccccc23)cc1` gave aSyn 5UTR act 81.
`Cc1cc(O)c(-c2cc(C(=O)Nc3cccnc3)[nH]n2)cc1C` gave aSyn 5UTR act -188*.
For O=C(CCc1ccccc1)Nc1cccnc1Cl the results were aSyn 5UTR act -64*.
For CCCCN1C(=O)Cc2c1nc(N)c1c(N)nc(N(CCC)CCC)c(C#N)c21 the results were aSyn 5UTR act 55.
For C/C(=C\c1ccc(N)cc1)c1nc2ccccc2[nH]1 the results were aSyn 5UTR act -172*.
Nc1cc(-c2ccc(Br)cc2)nn1Cc1ccccc1 was read as aSyn 5UTR act -196*.
C=CCNC(=O)c1cc(-c2ccc(Br)cc2)on1 was read as aSyn 5UTR act -101*.
S=C(NCCc1ccccn1)NC1CC2CCC1C2 (stereo not drawn) was read as aSyn 5UTR act -62*.
Cc1ccc(C(=O)NC(=S)Nc2ccc3c(c2)OCCO3)c(C)c1 was read as aSyn 5UTR act -137*.
For O=C(COc1ncnc2cc(Cl)ccc12)c1ccc2c(c1)OCCO2 the results were aSyn 5UTR act -92*.
Screening O=C(COc1ccccc1Cl)NC(=S)N1CCc2ccccc21 returned aSyn 5UTR act -87*.
`Oc1ccc(/C=N/N2CCCCC2)c(O)c1` gave aSyn 5UTR act -93*.
O=C(Nc1cccnc1Cl)c1ccc(Cl)cc1 was read as aSyn 5UTR act -148*.
For O=[N+]([O-])c1ccccc1Nc1nc(-c2cccnc2)cs1 the results were aSyn 5UTR act -91*.
Screening O=C(Nc1nnc(C(F)(F)F)s1)c1ccc(Br)s1 returned aSyn 5UTR act -75*.
For Cn1c(SCc2ccc(F)cc2)nnc1-c1cccs1 the results were aSyn 5UTR act -108*.
For Cn1/c(=N/N=C/c2ccc(N3CCOCC3)cc2)sc2ccccc21 the results were aSyn 5UTR act -65*.
